# Screening data deposited in PubChem BioAssay by National Center for Advancing Translational Sciences (NCATS).
# Compounds with a hit are over-represented: about 0.44% of the library has one in this group of screens.
# Rango complex inh: inhibitors of Rango-importin beta complex formation; Q14974; Potency, µM (highest dose often 92.2 µM), for the others: at the top dose inhibition of complex formation; actives 0.031% (n = 340,000); AID 540263; Rango CFP/YFP FRET sensor + importin beta, 45 min;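 further: 0% = DMSO wells and 100% = buffer wells lacking importin beta; nearly all actives have a fitted effect of over 15% in size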
#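 FRET biosensor (snurportin 1 IBB flanked by EYFP and cerulean), 50 nM, with compound 5 min, then 0.125 microM importin beta in PBS, 1 mM DTT, 0.02% Tween-20, 0.1% BSA. CFP/YFP ratio read after 45 min at room temperature; pre-read flags interference.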
# Lamin A splicing: modulators of lamin A splicing | HeLa LMNA splicing GFP/RFP minigene ratio, 48 h | Potency, µM (doses to about 46.1 µM), without a hit: top-dose ratio change, negative = inhibition, usual class: inhibitors | actives 0.01% (n = 200,000) | AID 1487; active means well fitted inhibition curve with a large enough effect in the signal ratio, with a control signal flat, not every such curve was filed as active; inconclusive means small, poorly fitted or top-dose-only effect, or effect the other way, or a change in a side signal; the % refers to the signal ratio; further: on the % scale 0 is the no-effect control and ±100 the full control effect
#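 S3 HeLa stable clones carrying a lamin A-EGFP splicing minigene plus DsRed2 were seeded at 600 cells/well in Opti-MEM with 2% FBS, pin-dosed and incubated 48 h at 37°C. Acumen cytometry (488 nm) gave the GFP/RFP total-intensity ratio.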
# Chronic BCR inh: chronic active BCR signaling inhibition; AID 493014; Potency, µM (highest dose often 46.1 µM), for the others: top-dose activity change, negative = inhibition, usual class: inhibitors; ABC-DLBCL IkBa-CBG/CBR reporter, luminescence ratio, 4 h; actives 0.05% (n = 340,000); active means well fitted inhibition curve with a large enough effect in the signal ratio, with a control signal flat, not every such curve was filed as active; inconclusive means small, poorly fitted or top-dose-only effect, or effect the other way, or a change in a side signal; the % refers to the signal ratio;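 further: plate controls were basal doxycycline-induced cells for no effect and cells given 10 µM MG132 for full effect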
#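 Compounds up to 46 uM were incubated four hours with TMD8 cells whose green CBG68 luciferase is fused to IkappaBalpha; red CBR luminescence normalised the signal, and concentration-effect curves were fitted to fusion, red and ratio data.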
# Rango dissoc inh: prevents RanGTP from dissociating the Rango-importin beta complex; Biochemical FRET Rango-importin beta, RanGTP-induced dissociation; actives 0.071% (n = 340,000); Potency, µM (top dose mostly 46.1 µM), without a hit: at the highest dose activity change, negative = inhibition; O95149+P62826; further: % of control where 0% means no effect; nearly all actives have a fitted effect of over 45% in size
#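 Compounds preincubate 5 min with complex of recombinant Rango and importin beta in PBS with 1 mM DTT. Ran (0.6 uM) loaded with 2 mM GTP plus 0.2 uM RCC1 starts dissociation; FRET is recorded 45 min later.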
# Luc counter: counter-screen: inhibitors of Kinase-Glo firefly luciferase; actives 0.28% (n = 200,000); Kinase-Glo luciferase, ATP luminescence, 8 min; Q27757; Potency, µM (highest dose often 38.3 µM), inactives show at the highest dose activity change, negative = inhibition, usual class: inhibitors; active means well fitted curve in the direction sought with a large enough effect; inconclusive means small, poorly fitted or top-dose-only effect, or another doubt; inactive means no such curve, though single readings can be large; an effect the other way counts as inactive or inconclusive; further: on the % scale 0 is the no-effect control and ±100 the full control effect; nearly all actives have a fitted effect of over 60% in size
#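 Inhibition of Kinase-Glo luciferase light generation was assessed at 10 uM ATP in pH 7.2 imidazole buffer, with luminescence measured after eight minutes at ambient temperature.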
# Tb PFK inh-1: blocks T. brucei phosphofructokinase; O15648; T. brucei PFK, ADP-Glo luminescence; Potency, µM (highest dose often 57.5 µM), for inactives: at the highest dose activity, negative = inhibition, actives largely listed as inhibitors; actives 0.17% (n = 330,000); active means well fitted curve in the direction sought with a large enough effect; inconclusive means small, poorly fitted or top-dose-only effect, or another doubt; inactive means no such curve, though single readings can be large; an effect the other way counts as inactive or inconclusive;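 further: 0% = uninhibited 1x PFK enzyme wells and -100% = no-enzyme wells; nearly all actives have a fitted effect of over 60% in size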
# Target sequence (O15648 whole entry, looked up): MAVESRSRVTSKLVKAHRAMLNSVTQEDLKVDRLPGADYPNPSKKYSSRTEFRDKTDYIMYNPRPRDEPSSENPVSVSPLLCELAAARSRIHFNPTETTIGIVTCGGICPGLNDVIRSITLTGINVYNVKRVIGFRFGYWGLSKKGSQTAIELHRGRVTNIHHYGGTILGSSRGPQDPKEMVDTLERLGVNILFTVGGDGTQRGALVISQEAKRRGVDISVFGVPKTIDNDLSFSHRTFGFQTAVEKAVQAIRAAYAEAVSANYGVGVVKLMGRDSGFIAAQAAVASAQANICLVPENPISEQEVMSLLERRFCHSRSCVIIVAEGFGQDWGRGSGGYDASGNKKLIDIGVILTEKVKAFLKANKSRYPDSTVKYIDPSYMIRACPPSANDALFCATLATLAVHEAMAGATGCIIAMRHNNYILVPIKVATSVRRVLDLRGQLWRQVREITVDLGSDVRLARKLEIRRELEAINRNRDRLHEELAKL
#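 Activity is normalized to no-enzyme wells (full inhibition) and 1.25 nM enzyme wells (no inhibition). Reaction: 0.5 mM F6P, 0.1 mM ATP, 45 min RT, ADP-Glo luminescence; concentration-response curves fitted and classed by quality.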
# TbPFK ATP: Tb phosphofructokinase inhibition, orthogonal luminescence; Tb PFK enzyme, ATP depletion, Kinase-Glo Plus luminescence; actives 47% (n = 1,100); Potency, µM (doses to about 57.5 µM), for inactives: at the top dose inhibition; shares compounds with Tb PFK inh-1; further: nearly all actives have a fitted effect of over 60% in size
# Tb PFK inh-2: T. brucei PFK enzyme inhibition, hit validation; purified T. brucei PFK, ADP-Glo luminescence, 45 min; actives 41% (n = 1,100); Potency, µM (doses to about 57.5 µM), for inactives: at the top dose activity change, negative = inhibition, actives largely listed as inhibitors; AID 504637; shares compounds with Tb PFK inh-1; active means well fitted curve in the direction sought with a large enough effect; inconclusive means small, poorly fitted or top-dose-only effect, or another doubt; inactive means no such curve, though single readings can be large; an effect the other way counts as inactive or inconclusive;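 further: plate controls were full PFK enzyme control for no effect and no enzyme control for full effect; nearly all actives have a fitted effect of over 60% in size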
# Numbers without * were called inactive; ? = inconclusive; . = no result given; [ ] = dose if it differs, or a comment. Unless noted, the call rests on the fitted dose curve. Potency means the concentration at half of the fitted maximal effect.
SMILES,Rango complex inh,Lamin A splicing,Chronic BCR inh,Rango dissoc inh,Luc counter,Tb PFK inh-1,TbPFK ATP,Tb PFK inh-2
CCOc1ccccc1OCC(=O)Nc1ccc(Cl)cc1C(=O)c1ccccc1,-0.9%,?,1.1%,0.1%,-0.8%,-2.0%,.,.
COc1ccc2nc(NC3=NCCN3)sc2c1,0.1%,-3.6%,-5.8%,-5.9%,-12.6%,-9.1%,.,.
CC(C)N1CCN(Cc2ccc3c(c2)OCCO3)CC1CCO (centres undefined),0.1%,3.0%[46 µM],10.9%,0.0%,-4.5%,-4.7%,.,.
O=c1c2ccccc2nc(/C=C\c2ccccc2[N+](=O)[O-])n1-c1ccccc1O,0.8%,.,?,0.3%,.,17.0%,.,.
Cc1cc(/C=C2\C(=O)NC(=O)N(c3ccc(Cl)cc3)C2=O)c(C)n1-c1sc2c(c1C#N)CCCC2,?,-6.9%,-5.9%,-20.9%,1.1%,0.0%,.,.
COC(=O)C1=C(c2ccc(S(C)(=O)=O)cc2)C[C@@H]2CC[C@H]1N2C(=O)NCc1ccco1,-2.0%,.,.,-18.3%,.,.,.,.
O=C(O)CC1S/C(=N/N=C/c2ccc(-c3ccc(Cl)cc3[N+](=O)[O-])o2)NC1=O (centres undefined),-5.0%,1.1%,10.5%,-25.6%,-0.4%,?,-32.7%,?
CCOC(=O)N1CCC(NC(=O)CCC(=O)N2CCOc3ccc(Cl)cc32)CC1,-0.6%,19.1%[46 µM],1.8%,-2.4%,2.6%,?,?,-21.0%
Cc1n[nH]c(C)c1CCN,2.7%,6.8%,-3.2%,-8.7%,-3.4%,4.2%,.,.
O=C1Nc2ccccc2C(=O)C1(Cl)Cc1ccccc1 (centres undefined),-2.5%,-3.0%,-4.4%,18.1%,3.0%,?,10.7µM*,13.5µM*
CCOC(=O)c1c(-c2ccc(C)o2)csc1NC(=O)COC(=O)c1ccc(NC(N)=O)cc1,2.5%,-8.1%,?,-10.9%,-4.4%,2.13µM*,?,-20.2%
C=Cn1ccnc1P(=S)(c1nccn1C=C)c1nccn1C=C,-0.7%,?,1.0%,1.2%,-0.6%,4.0%,.,.
COc1ccc(OC)c(N2C(=O)NC(=O)C(CCc3ccncc3)(CCc3ccncc3)C2=O)c1,-2.6%,-1.9%,2.5%,-5.8%,-1.9%,3.3%,.,.
Clc1ccc(CNc2cnccn2)cc1Cl,1.7%,.,?,-2.3%,.,6.75µM*,5.36µM*,9.53µM*
NC(=O)c1cn(C2OC(CO)C(O)C2O)c2ncnc(N)c12 (centres undefined),1.3%,?,?,11.6%,2.1%,-0.2%,.,.
O=C1CCC/C(=N/NC(=O)c2cc(NS(=O)(=O)c3cccs3)cc(NS(=O)(=O)c3cccs3)c2)C1,?,.,-4.0%,?,.,?,21.3µM*,?
COc1ccc2[nH]c3c(c2c1)CCN=C3C,?,-12.6%,?,-5.6%,1.1%[17.1 µM],-1.0%,.,.
O=C(N/N=C\C=C\c1ccco1)C1COc2ccccc2O1 (centres undefined),-4.5%,.,?,17.0%,.,23.9µM*,21.3µM*,?
COC(=O)C1=C(C)NC(C)=C(C(=O)OC)C1c1ccccc1[N+](=O)[O-],-4.5%,?,?,-21.4%,-2.0%,12.8%,.,.
CCOC(=O)c1sc(=S)n(C)c1NC(=O)c1ccccc1,-2.4%,-5.8%,4.5%,3.8%,-0.1%,?,21.3µM*,?
Cc1nnc(SCc2ccc(Cl)c(Cl)c2)s1,5.5%,.,4.0%,0.6%,5.4%,23.9µM*,10.7µM*,13.5µM*
Fc1ccc(CNc2ncnc3cc(Cl)ccc23)cc1,0.0%,.,0.3%,-6.2%,.,19µM*,?,26.9µM*
CN1CCN(C(=O)COc2ccc(S(=O)(=O)Nc3ccc(F)cc3)cc2)CC1,-1.1%,.,6.2%,1.2%,.,0.0%,.,.
COc1cc(OC)c(OC)cc1CN1CCN(C(=O)Cc2ccccc2)CC1,3.9%,.,-0.1%,3.7%,.,-1.0%,.,.
CCCN1CCCC2Cc3[nH]ncc3CC21 (centres undefined),.,?,.,.,-3.9%,.,.,.
SMILES,Rango complex inh,Lamin A splicing,Chronic BCR inh,Rango dissoc inh,Luc counter,Tb PFK inh-1,TbPFK ATP,Tb PFK inh-2
O=c1c2ccccc2nc(-c2ccco2)n1-c1ccccc1,5.2%,-18.8%,?,-4.9%,-3.9%,-6.2%,.,.
Cc1cc(NS(=O)(=O)c2ccc(NC(=O)COc3ccc(Br)cc3)cc2)nc(C)n1,0.1%,.,0.5%,-4.5%,.,?,8.49µM*,23.9µM*
N#C/C(=C\c1ccc(O)c(O)c1)C(=O)NCCCNC(=O)/C(C#N)=C/c1ccc(O)c(O)c1,.,?,.,.,-4.4%,.,.,.
Cc1ccc(-c2cn3c(=S)[nH]nc3s2)cc1,-1.1%,?,-1.4%,-1.6%,0.9%,?,0.675µM*,?
O=C(N/N=C/C=C/c1ccc([N+](=O)[O-])cc1)C1COc2ccccc2O1 (centres undefined),1.0%,-23.4%,-0.4%,-3.8%,-2.0%,12µM*,13.5µM*,23.9µM*
COc1cccc(OCCc2c(C)n[nH]c2C)c1,-0.3%,?,-8.5%,-7.1%,0.2%,26.9µM*,?,?
Cc1ccc(NC(=O)C2=C(c3ccccc3)S(=O)(=O)CCS2(=O)=O)cc1,0.8%,?,?,24.9%,0.2%,?,-25.2%,?
Cc1nc([N+](=O)[O-])c(Br)n1Cc1ccc(Cl)c(Cl)c1,2.0%,.,?,-0.1%,-3.9%,21.3µM*,?,?
C=C1C(=O)O[C@@H]2C[C@@H](C)[C@@H]3C4OC4C(=O)[C@@]3(C)[C@@H](O)[C@H]12 (some centres undefined),0.0%,.,?,7.4%,.,-4.5%,.,.
N#C/C(=C/c1ccc(O)c(O)c1)C(=O)NCc1ccc(Cl)cc1,?,.,?,?,.,?,?,-29.9%
O=C(O)CC1S/C(=N/N=C/C=C/c2ccccc2[N+](=O)[O-])NC1=O (centres undefined),0.0%,3.6%,2.3%,-0.6%,-3.2%,?,-33.1%,?
Cc1cc(CSc2ccccc2)ccc1NC(=O)COc1ccccc1,4.6%,5.5%,?,6.0%,-2.0%,?,?,?
O=C1NC(=O)N(c2ccccc2)C(=O)/C1=C/C=C/c1ccco1,?,.,?,-26.4%,.,?,.,.
Cc1nnc(NC(=O)c2cccn(Cc3ccccc3F)c2=O)s1,.,16.2%[46 µM],.,.,.,.,.,.
